NALP3 yeast inh – NALP3 inhibition in yeast; Yeast reconstituted NLRP3/ASC/caspase-1, beta-gal luminescence, 24 h; inhibition, % at 10 µM; 330,000 tested, 0.39% active; AID 2825;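 active = inhibition of 50% or more; inactive = inhibition below 50%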;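 note: plate controls were induced DMSO wells for no effect and uninduced yeast grown without galactose for full effect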
tim23-1 inh – inhibits growth of tim23-1 mutant yeast | 330,000 tested, 1.3% active | S. cerevisiae tim23-1 growth, BacTiter-Glo luminescence, 24 h | inhibition, % at 20 µM;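 active = growth inhibition of the mutant yeast at or above 50%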;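 note: temperature-sensitive mutant grown at 25 °C; plate controls were DMSO-treated mutant yeast for no effect and medium wells lacking yeast for full effect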
tim10-1 inh – tim10-1 yeast growth inhibition | inhibition, % at 20 µM | 330,000 tested, 2.2% active | AID 463190 | S. cerevisiae tim10-1 ts strain growth, BacTiter-Glo, 24 h;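 active = inhibition of at least 40%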;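 note: mutant grown at 25 °C; 0% = DMSO wells with yeast and 100% = wells holding no yeast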
NALP1 inh – NALP1 inhibition; S. cerevisiae NALP1/ASC/caspase-1 growth, X-gal OD620, 72 h; inhibition, % at 10 µM; 280,000 tested, 0.61% active; AID 2071; in the data active = inhibition mostly above about 24%, no sharp cut-off; inactive = mostly below about 32%
TIM10 inh – growth inhibitors of TIM10 yeast strain. S. cerevisiae TIM10 strain growth, BacTiter-Glo luminescence, 24 h. inhibition, % at 10 µM. 330,000 tested, 1.4% active. AID 463195;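 active = inhibition of 40% or more at the single tested concentration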;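 note: wild-type TIM10 isogenic control strain grown at permissive 25 °C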
tim10-1 confirm – confirmation of tim10-1 mutant yeast growth inhibitors | AID 463213 | S. cerevisiae tim10-1 ts strain growth, BacTiter-Glo, 24 h | inhibition, % at 20 µM | 7,400 tested, 56% active | shares compounds with tim10-1 inh;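 active = inhibition of yeast growth at or above a set limit in either of two repeat tests at 20 µM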;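 note: tim10-1 mutant grown at permissive 25 °C to find synthetic lethal compounds; 0% = DMSO yeast wells and 100% = medium wells without yeast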
Starred values were filed as active, the others as inactive; / = not tested or not shown. Sampled rows, rich in hits. Any-hit rate of the full collection: about 4%.

SMILES	NALP3 yeast inh	tim23-1 inh	tim10-1 inh	NALP1 inh	TIM10 inh	tim10-1 confirm
COc1cccc(/C=C/C(=O)N(C)CC(=O)Nc2ccc(Cl)c(C(F)(F)F)c2)c1	10.6	19.0	7.3	/	13.8	/
CCOC(=O)Cc1csc(NC(=S)NC(=O)c2ccc(Cl)cc2)n1	10.4	2.6	5.8	14.1	-2.1	/
Cc1cc(C)c(C(=O)N2CCCC(N3CCN(c4cccc(C(F)(F)F)c4)CC3)C2)o1 (stereo not given)	-0.4	24.1	44.2*	2.4	19.9	21.5
CN(C)CCNC(=O)c1ccc2c(=O)n(Cc3ccc(Cl)cc3)c(=S)[nH]c2c1	16.9	26.2	45.1*	10.8	25.7	29.5
Cc1ccc(/C(N)=N/OC(=O)C(C)c2ccc([N+](=O)[O-])cc2)cc1 (stereo not given)	-9.1	42.0	46.1*	11.9	38.2	50.7*
Cc1cc(C)c(-c2c(O)c3cccc4c3n(c2=O)CCC4)c(C)c1	20.7	47.3	47.1*	6.6	14.8	26.0
O=C(/C=C/c1ccccc1)CC(O)(c1ccccc1)C(F)(F)F (stereo not given)	42.0	31.2	44.9*	9.2	27.2	39.3*
CCC(C)c1ccc(C(C)NC(=S)NCc2ccc(F)cc2)cc1 (stereo not given)	7.1	49.4	44.2*	12.0	37.7	-11.4
CCCCn1nnnc1SCC(=O)c1cc(Cl)ccc1OC	27.4	38.7	52.1*	6.5	16.5	32.8*
O=C(O)c1ccc(N2CCc3ccccc32)c([N+](=O)[O-])c1	6.2	2.5	2.5	-7.3	17.2	/
COc1ccc(CNC(=O)Cn2nc(C(F)(F)F)c3c2CCC3)cc1	5.8	27.7	41.8*	20.0	21.0	21.4
CCOC(=O)N1CCN(C(=O)c2ccc3nc(N4CCC(C)CC4)sc3c2)CC1	18.3	22.9	36.8	9.1	27.2	/
CCOC(=O)/C(C#N)=C\c1ccc(O)c(OC)c1	-3.7	26.5	42.0*	-10.6	39.1	34.5*
O=C(/C=C/c1ccoc1)c1ccccc1O	-21.6	6.5	14.9	20.0	10.5	/
O=C(NCC1CCCO1)c1ccc(COc2ccccc2)cc1 (stereo not given)	34.9	17.4	6.7	5.8	2.4	/
CCOC(=O)c1c(NC(=O)CCN2CCOCC2)sc2c1CC(C)(C)OC2	9.5	28.5	41.8*	7.7	12.5	24.9
COCCOc1cc(Nc2nnc(C(F)(F)F)s2)c(Cl)cc1Cl	-22.2	29.2	46.3*	0.8	23.0	27.5
CCC(=O)c1ccc(OCC(=O)OCC(=O)N2CCCc3ccccc32)cc1	6.3	47.8	42.9*	/	13.1	28.0
CCOC(=O)N1CCN(C2=C(NS(=O)(=O)c3ccc(C)cc3)C(=O)c3ccccc3C2=O)CC1	5.2	39.0	48.8*	-1.8	4.9	16.9
Cc1ccc(C(C)C)c(OCCCN2C(=O)NC(C)(C)C2=O)c1	-0.5	18.1	42.7*	1.4	6.9	22.1
C/C(=N\NC(=O)COc1ccc(C(C)(C)C)cc1)c1ccc(N2CCOCC2)cc1	0.2	15.8	16.0	8.4	17.3	/
O=C(O)c1ccccc1NSc1ccccc1[N+](=O)[O-]	5.4	11.2	27.5	16.8	20.5	/
Cc1ccc(C)c(NC(=O)c2nc(-c3ccccc3)n(-c3ccccc3)n2)c1	0.9	42.6	42.7*	17.5	28.7	28.0
Cc1ccc(/C=N\NC(=O)C2CC(=O)N(c3ccccc3)C2)o1 (stereo not given)	19.0	-9.8	2.7	5.2	-1.7	/
CC1(C)CN=c2s/c(=C\c3ccc(Cl)cc3)c(=O)n2C1	34.0	19.3	40.8*	14.5	19.6	26.9
SMILES	NALP3 yeast inh	tim23-1 inh	tim10-1 inh	NALP1 inh	TIM10 inh	tim10-1 confirm
Nc1nc(-c2ccc3ccccc3c2)cs1	23.6	49.9	43.5*	9.1	35.5	10.4
CCS(=O)(=O)c1nc(S(=O)(=O)c2ccc(Cl)cc2)c(NCCN2CCOCC2)s1	14.6	11.4	-10.8	0.6	4.1	/
O=C(NC(=S)Nc1cccc2cc(O)ccc12)c1ccco1	2.0	22.5	28.7	-4.2	3.1	/
C=C(C)CC1Nc2ccccc2NC1CC(=C)C (stereo not given)	6.6	43.4	41.7*	14.8	34.1	40.7*
COCCCNC(=S)N1CCC(NC(=O)Nc2ccc(C)cc2)CC1	16.7	3.2	-2.5	2.0	-13.5	/
COc1ccc(N/C(C)=C2/C(=O)C(=O)N(CCO)C2c2ccc(Br)cc2)cc1 (stereo not given)	-2.7	14.8	17.3	-5.3	12.2	/
CCOc1ccccc1NC(=O)N1CCC(NC(=O)C2CCCCC2)CC1	6.9	11.7	0.4	16.2	6.1	/
CN1CCN(CCCNC(=O)c2ccc(/C=C3\Oc4ccccc4N(Cc4ccccc4F)C3=O)cc2)CC1	12.2	32.2	42.1*	18.3	12.4	9.7
CC(C)C[C@@H](CSc1ccc(Br)cc1)N1CCN(C)CCC1=O	21.8	12.4	14.1	2.5	8.1	/
N#Cc1ccccc1OCC(=O)OCC(=O)NC1CCCC1	-4.1	18.3	3.8	/	5.2	/
CCOc1ccc(-n2ccc(=O)c(C(=O)Nc3ccc(S(=O)(=O)Nc4ncccn4)cc3)n2)cc1	-9.3	14.2	17.9	-14.4	-1.4	/
Cc1ccc(NC(=O)COc2ccccc2C(=O)Nc2ccccc2)cc1Cl	3.5	15.3	9.8	15.2	28.4	/
NC(=O)Cn1nc(-c2ccccc2)nc1-c1ccccc1	-5.3	9.4	3.4	/	9.2	/
O=C1CC(Sc2nnnn2-c2ccccc2)C(=O)N1c1cccc(Cl)c1 (stereo not given)	3.8	41.1	49.1*	50.7	38.4	46.6*
Cc1ccc(C(=O)N2CCN(c3ccc(C(F)(F)F)cn3)CC2)cc1	16.7	13.6	20.4	8.8	21.9	/
CC1CCCCC1NC(=O)CCCn1c(=S)[nH]c2ccccc2c1=O (stereo not given)	22.3	2.9	8.5	-11.4	-23.3	/
CC(C)(CN1CCN(Cc2ccccc2)CC1)NS(=O)(=O)c1ccc(Cl)cc1	32.8	25.7	0.6	45.9	11.5	/
CCCNCC1C(Oc2ccc(Cl)cc2)C(=O)N1c1ccccc1C (stereo not given)	9.1	15.3	15.4	-11.8	17.4	/
Cc1ccc(N2C(=O)CC(Sc3nc(C)cc(C)n3)C2=O)cc1 (stereo not given)	21.3	11.1	3.4	3.4	-4.9	/
CCN(CC)S(=O)(=O)c1ccc2oc(C(=O)NCc3ccc(F)cc3)c(C)c2c1	5.3	32.5	43.5*	6.3	32.5	39.0*
CCn1c(-c2csc3c2CCC(C)C3)n[nH]c1=S (stereo not given)	11.3	45.2	48.2*	25.2	24.1	14.2
CC(=O)O/N=C/c1c(C)c(C=O)n2ccccc12	-5.7	-0.4	-17.1	12.9	-1.8	/
CCCCN1/C(=C/c2cccc[n+]2C)Sc2cc(NC(C)=O)ccc21	10.0	10.5	1.5	10.2	2.9	/
Cc1ccc([N+](=O)[O-])cc1NC(=S)NC(=O)CC(C)(C)C	17.7	41.2	43.4*	8.2	22.8	26.0
NS(=O)(=O)c1ccc(CCNC(=O)COC(=O)CC(c2ccccc2)c2ccccc2)cc1	-0.5	14.4	16.7	3.5	5.6	/

Compound activity: PubChem, Sanford-Burnham Center for Chemical Genomics
